# Test results published in PubChem BioAssay (Tox21).
# Results filed as inconclusive are left out. Entries that show only a call come without a potency. Unmarked numbers belong to inactive results. The source made the active and inactive calls. Unless noted, the call rests on the fitted dose curve; in most records, active means well fitted curve in the direction sought with a large enough effect in the repeat runs; inconclusive means weak or mixed curves; inactive means no such curve, though single readings can be large; an effect the other way counts as inactive or inconclusive.
# What was measured:
# [1] = qHTS assay to identify small molecule antagonists of the estrogen receptor alpha (ER-alpha) signaling pathway - cell viability counter screen (AID 743074; calls by dose curve;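 further: HEK293 cells carrying ER-alpha-UAS-bla reporter stimulated with 17beta-estradiol; nearly all actives have a fitted effect of over 45% in size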; further: potency means the concentration at half of the fitted maximal effect)
# [2] = qHTS assay to identify small molecule antagonists of the estrogen receptor alpha (ER-alpha) signaling pathway using the BG1 cell line - cell viability counter screen (AID 743081);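 further: compound given together with 17beta-estradiol as the ER stimulus; nearly all actives have a fitted effect of over 45% in size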; further: potency means the concentration at half of the fitted maximal effect
# [3] = molecular target: Aromatase (Homo sapiens) (UniProt P11511); test: qHTS assay to identify aromatase inhibitors (AID 743083); further: nearly all actives have a fitted effect of over 55% in size; further: potency means the concentration at half of the fitted maximal effect
# [4] = qHTS assay to identify aromatase inhibitors - cell viability counter screen (AID 743084);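 further: cells stimulated with testosterone during compound exposure; nearly all actives have a fitted effect of over 55% in size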; further: potency means the concentration at half of the fitted maximal effect
# [5] = molecular target: Aryl hydrocarbon receptor (Homo sapiens) (UniProt P35869); test: qHTS assay to identify small molecule that activate the aryl hydrocarbon receptor (AhR) signaling pathway (AID 743085); further: nearly all actives have a fitted effect of over 15% in size; further: potency means the concentration at half of the fitted maximal effect;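 on activation: HG2L7.5c1 human HepG2 liver cells with stably integrated DRE-driven firefly reporter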
# Procedure, shortened: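 Reporter assay in engineered HepG2 line HG2L7.5c1, whose plasmid carries twenty dioxin responsive elements upstream of firefly luciferase. Treatment lasted 24 h at 37C; ONE-Glo luminescence gauged induction.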
# [6] = qHTS assay to identify small molecule that activate the aryl hydrocarbon receptor (AhR) signaling pathway - cell viability counter screen (AID 743086); further: nearly all actives have a fitted effect of over 45% in size; further: potency means the concentration at half of the fitted maximal effect
# Procedure, shortened: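 HepG2-AhR-luc (HG2L7.5c1) cells, 4000/well, treated 24 h at 37 C with compound; viability measured as CellTiter-Fluor fluorescence after 30 min in the same wells as the luciferase read.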
# [7] = molecular target: Peroxisome proliferator-activated receptor gamma (Homo sapiens) (UniProt P37231); test: qHTS assay to identify small molecule agonists of the peroxisome proliferator-activated receptor gamma (PPARg) signaling pathway (AID 743094; active means well fitted activation curve with a large enough effect in the signal ratio in the repeat runs, not every such curve was filed as active; the % refers to the signal ratio)
# Procedure, shortened: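 Beta-lactamase FRET fluorescence was the read-out after a 1 h room-temperature substrate step, following 17 h compound treatment at 37C of HEK293H cells expressing a UAS-driven bla reporter responsive to PPARg.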
# [8] = qHTS assay to identify small molecule phospholipidosis (PLD) inducers (AID 1259344; active means well fitted curve in the direction sought with a large enough effect; an effect the other way counts as inactive or inconclusive)
# Procedure, shortened: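 Quantitative HTS in HepG2: compound plus LipidTOX Red dye for 24 h, paraformaldehyde fixation with Hoechst 33342, widefield high-content imaging; amiodarone as positive and DMSO as negative control.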
# [9] = molecular target: Nuclear receptor subfamily 1 group I member 2 (Rattus norvegicus) (UniProt Q9R1A7); test: Rat pregnane X receptor (rPXR) activation by small molecules, qHTS assay (AID 1346983); settings: rPXR luciferase reporter cells, One-Glo luminescence, 24 h; max activation: stronger effect = higher value; further: nearly all actives have a fitted effect of over 20% in size; further: potency means the concentration at half of the fitted maximal effect
# Procedure, shortened: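 Cell-based rPXR activation assay: rPXR cells, 2,000 per well, rested 5hr at 37 C, then exposed to compounds in DMSO for 24 hr at 37 C. Luciferase activity read by One-Glo luminescence after 30 min at room temperature.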
# [10] = molecular target: Nuclear receptor subfamily 1 group I member 2 (Homo sapiens) (UniProt O75469); test: CYP3A4 induction through human pregnane X receptor (PXR) by small molecules, qHTS assay (AID 1346984); further: nearly all actives have a fitted effect of over 40% in size
# Procedure, shortened: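 Luminescence readout: luciferase signal after One-Glo (30 min, room temperature), following 3 h at 37C with 3uM final Luciferin-IPA P450 substrate. Cells were DPX-2 (HepG2, PXR/CYP3A4-luc co-transfected) dosed for 24 h.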
# [11] = molecular target: Nuclear receptor subfamily 1 group I member 2 (Homo sapiens) (UniProt O75469); test: Human pregnane X receptor (PXR) activation by small molecules, qHTS assay (AID 1346985); further: nearly all actives have a fitted effect of over 40% in size
# Procedure, shortened: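 DPX-2 cells (HepG2 co-transfected with a PXR response element and a CYP3A4-promoter luciferase construct) were seeded at 2,000 per well, rested 5 hr at 37C, then exposed to DMSO-dissolved compounds for 24 hr. Activation was read as luciferase luminescence.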
# [12] = qHTS assay to identify small molecule antagonists of the thyroid receptor (TR) signaling pathway - cell viability counter screen (AID 743064); further: nearly all actives have a fitted effect of over 50% in size; further: potency means the concentration at half of the fitted maximal effect
# Procedure, shortened: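 Same-well viability check: GH3.TRE-Luc cells stimulated with 1 nM T3 alongside test compound for 23.5 h, followed by CellTiter-Fluor fluorescence.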
# [13] = qHTS assay to identify small molecule antagonists of the thyroid receptor (TR) signaling pathway (AID 743065); further: nearly all actives have a fitted effect of over 55% in size; further: potency means the concentration at half of the fitted maximal effect
# Procedure, shortened: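 GH3.TRE-Luc rat pituitary cells (two TREs driving luciferase) were dosed with compound, then stimulated with 1 nM T3 (final) for 23.5 h at 37 C. ONE-Glo luminescence was the read-out, with CellTiter-Fluor fluorescence as the cytotoxicity counter-screen.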
# [14] = test system: thyroid hormone receptor (rat, GH3 cells); test: qHTS assay to identify small molecule agonists of the thyroid receptor (TR) signaling pathway (AID 743066; calls by dose curve)
# [15] = molecular target: Estrogen receptor (Homo sapiens) (UniProt P03372); test: qHTS assay to identify small molecule antagonists of the estrogen receptor alpha (ER-alpha) signaling pathway (AID 743069; active means well fitted curve in the direction sought with a large enough effect in the signal ratio in the repeat runs, not every such curve was filed as active; the % refers to the signal ratio)
# Procedure, shortened: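 Reporter cells (ER-alpha-bla, HEK293 background) are conditioned overnight in stripped-serum medium (2% charcoal-stripped FBS). Compound and 17beta-estradiol exposure runs 18 hr at 37C, 5% CO2.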
# [16] = molecular target: Estrogen receptor (Homo sapiens) (UniProt P03372); test: qHTS assay to identify small molecule agonists of the estrogen receptor alpha (ER-alpha) signaling pathway (AID 743075; calls by dose curve;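 further: HEK293 GripTite cells with ER-alpha and UAS-driven beta-lactamase reporter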)
# [17] = molecular target: Estrogen receptor (Homo sapiens) (UniProt P03372); test: qHTS assay to identify small molecule agonists of the estrogen receptor alpha (ER-alpha) signaling pathway using the BG1 cell line (AID 743079); settings: BG1Luc4E2 cells, ERE-luciferase agonist, 22 h; activation: at 70.3 µM (top of the series); further: nearly all actives have a fitted effect of over 20% in size; further: potency means the concentration at half of the fitted maximal effect
# [18] = qHTS assay to identify small molecule antagonists of the estrogen receptor alpha (ER-alpha) signaling pathway using the BG1 cell line (AID 743080; calls by dose curve;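 further: BG1 cells stimulated with 17beta-estradiol alongside compound; nearly all actives have a fitted effect of over 25% in size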)
# Procedure, shortened: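 After 5 days in phenol-red-free 10% charcoal-stripped FBS medium, BG1-Luc-4E2 cells were seeded, left 24 h at 37 C, co-treated with compounds and 17beta-estradiol for 21.5 h, then assayed for viability and luciferase.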
# Aromatase (Homo sapiens), sequence (P11511 whole entry, looked up): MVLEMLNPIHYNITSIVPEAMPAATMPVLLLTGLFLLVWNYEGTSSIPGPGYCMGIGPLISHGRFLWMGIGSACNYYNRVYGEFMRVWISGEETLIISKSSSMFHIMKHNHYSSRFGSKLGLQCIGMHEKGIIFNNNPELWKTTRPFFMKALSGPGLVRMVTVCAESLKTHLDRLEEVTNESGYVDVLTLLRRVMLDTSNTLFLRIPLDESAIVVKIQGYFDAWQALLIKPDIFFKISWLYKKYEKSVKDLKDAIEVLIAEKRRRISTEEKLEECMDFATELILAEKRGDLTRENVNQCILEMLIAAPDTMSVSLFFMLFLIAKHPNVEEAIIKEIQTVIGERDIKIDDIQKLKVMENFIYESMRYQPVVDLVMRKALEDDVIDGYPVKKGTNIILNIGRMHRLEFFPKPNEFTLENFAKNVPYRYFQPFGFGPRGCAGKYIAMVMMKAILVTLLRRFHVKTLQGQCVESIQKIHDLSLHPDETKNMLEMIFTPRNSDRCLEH
# Estrogen receptor (Homo sapiens), sequence (P03372 whole entry, looked up): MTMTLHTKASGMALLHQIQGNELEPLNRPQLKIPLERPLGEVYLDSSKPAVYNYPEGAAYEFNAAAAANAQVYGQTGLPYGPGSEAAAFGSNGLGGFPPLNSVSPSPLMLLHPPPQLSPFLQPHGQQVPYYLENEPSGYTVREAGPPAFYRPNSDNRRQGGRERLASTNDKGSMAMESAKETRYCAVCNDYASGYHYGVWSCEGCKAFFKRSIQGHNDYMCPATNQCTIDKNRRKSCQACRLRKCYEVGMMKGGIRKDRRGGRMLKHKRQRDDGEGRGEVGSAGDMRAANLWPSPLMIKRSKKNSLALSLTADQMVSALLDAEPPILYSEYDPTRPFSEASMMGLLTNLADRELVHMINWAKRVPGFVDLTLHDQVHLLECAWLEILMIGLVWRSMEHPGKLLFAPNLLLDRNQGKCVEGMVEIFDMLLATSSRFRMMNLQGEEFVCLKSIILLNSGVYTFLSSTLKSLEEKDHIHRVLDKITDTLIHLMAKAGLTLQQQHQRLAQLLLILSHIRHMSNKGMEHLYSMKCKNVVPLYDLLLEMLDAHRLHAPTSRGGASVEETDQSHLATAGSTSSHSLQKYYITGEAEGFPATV
# Aryl hydrocarbon receptor (Homo sapiens), sequence (P35869 whole entry, looked up): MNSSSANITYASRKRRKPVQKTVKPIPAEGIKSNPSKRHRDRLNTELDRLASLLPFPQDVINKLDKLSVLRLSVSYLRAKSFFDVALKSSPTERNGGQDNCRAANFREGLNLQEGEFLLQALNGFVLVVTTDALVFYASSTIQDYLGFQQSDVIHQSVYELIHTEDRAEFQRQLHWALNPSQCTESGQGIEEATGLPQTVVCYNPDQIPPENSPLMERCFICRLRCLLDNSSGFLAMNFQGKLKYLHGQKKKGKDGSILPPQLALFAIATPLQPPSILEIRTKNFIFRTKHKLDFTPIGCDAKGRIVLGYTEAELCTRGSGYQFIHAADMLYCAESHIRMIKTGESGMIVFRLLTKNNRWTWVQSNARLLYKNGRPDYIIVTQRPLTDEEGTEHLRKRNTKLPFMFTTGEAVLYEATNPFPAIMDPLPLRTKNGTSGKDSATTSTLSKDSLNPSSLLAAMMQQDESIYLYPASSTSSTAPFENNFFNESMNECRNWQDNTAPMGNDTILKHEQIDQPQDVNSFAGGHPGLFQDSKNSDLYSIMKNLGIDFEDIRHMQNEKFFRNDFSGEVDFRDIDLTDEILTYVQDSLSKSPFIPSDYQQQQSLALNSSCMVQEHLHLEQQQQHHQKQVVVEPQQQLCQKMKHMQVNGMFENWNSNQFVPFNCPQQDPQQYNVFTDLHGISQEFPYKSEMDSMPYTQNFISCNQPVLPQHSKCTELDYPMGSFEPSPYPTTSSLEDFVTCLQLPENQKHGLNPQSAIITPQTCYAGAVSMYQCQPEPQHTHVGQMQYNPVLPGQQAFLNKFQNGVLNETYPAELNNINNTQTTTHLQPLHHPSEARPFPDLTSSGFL
# Nuclear receptor subfamily 1 group I member 2 (Rattus norvegicus), sequence (Q9R1A7 whole entry, looked up): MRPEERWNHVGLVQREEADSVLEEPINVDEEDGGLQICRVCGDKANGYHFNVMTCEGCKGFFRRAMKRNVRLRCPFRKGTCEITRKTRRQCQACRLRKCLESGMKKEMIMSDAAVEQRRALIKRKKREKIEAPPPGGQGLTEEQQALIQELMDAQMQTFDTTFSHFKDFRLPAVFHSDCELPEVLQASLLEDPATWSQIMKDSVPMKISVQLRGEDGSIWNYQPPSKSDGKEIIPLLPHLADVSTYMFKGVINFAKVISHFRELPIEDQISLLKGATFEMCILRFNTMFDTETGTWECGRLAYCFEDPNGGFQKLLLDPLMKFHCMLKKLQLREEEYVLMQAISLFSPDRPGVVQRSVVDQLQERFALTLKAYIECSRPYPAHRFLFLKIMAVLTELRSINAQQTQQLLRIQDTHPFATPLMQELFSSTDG
# Peroxisome proliferator-activated receptor gamma (Homo sapiens), sequence (P37231 whole entry, looked up): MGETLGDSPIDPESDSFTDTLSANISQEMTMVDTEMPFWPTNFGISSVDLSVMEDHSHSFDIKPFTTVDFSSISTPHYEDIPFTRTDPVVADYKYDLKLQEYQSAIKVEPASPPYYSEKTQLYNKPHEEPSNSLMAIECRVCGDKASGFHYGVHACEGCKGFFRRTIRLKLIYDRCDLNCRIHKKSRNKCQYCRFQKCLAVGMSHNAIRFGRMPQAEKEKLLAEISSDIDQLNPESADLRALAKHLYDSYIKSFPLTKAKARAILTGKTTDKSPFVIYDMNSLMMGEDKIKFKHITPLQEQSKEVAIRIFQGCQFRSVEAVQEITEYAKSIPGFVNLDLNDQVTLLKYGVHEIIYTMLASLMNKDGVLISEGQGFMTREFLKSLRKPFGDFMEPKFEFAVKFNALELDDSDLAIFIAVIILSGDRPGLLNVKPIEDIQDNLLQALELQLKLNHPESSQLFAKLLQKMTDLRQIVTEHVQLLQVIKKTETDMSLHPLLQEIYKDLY
Structure (SMILES),Potency [1],Potency [2],Potency [3],Potency [4],Potency [5],Potency [6],Potency [7],Potency [8],max activation [9] [%],Potency [10],Potency [11],Potency [12],Potency [13],Potency [14],Potency [15],Potency [16],Potency [17],Potency [18],Potency [9]
CC1(C)S[C@@H]2[C@H](NC(=O)C(N)c3ccccc3)C(=O)N2[C@H]1C(=O)OC1OC(=O)c2ccccc21 (stereo partly specified),inactive,inactive,inactive,inactive,inactive,inactive,inactive,inactive,-3.71,inactive,inactive,–,–,–,–,–,–,–,–
CC1(C)[C@@H]2CC[C@@]1(C)[C@H](OC(=O)CSC#N)C2,inactive,inactive,inactive,inactive,inactive,inactive,inactive,inactive,7.49,inactive,–,inactive,inactive,inactive,inactive,inactive,inactive,inactive,–
Cc1cc(C(=O)NNCc2ccccc2)no1,inactive,inactive,inactive,inactive,–,inactive,inactive,inactive,-1.39,inactive,inactive,–,–,–,inactive,inactive,5.07 µM (active),–,–
CCN(CC)Cc1cc(Nc2ccnc3cc(Cl)ccc23)ccc1O,inactive,–,inactive,–,inactive,inactive,–,inactive,-2.52,inactive,inactive,–,–,–,–,–,–,–,–
COc1cc2c(cc1OC)[C@@H](c1ccccc1)CN(C)CC2,inactive,inactive,–,inactive,inactive,inactive,inactive,inactive,1.99,inactive,–,inactive,–,inactive,–,inactive,inactive,inactive,–
CC(O)[C@@H]1NC(=O)[C@H](Cc2ccccc2)NC(=O)[C@H](C(C)O)NC(=O)[C@H](CCCCN)NC(=O)[C@H](Cc2c[nH]c3ccccc23)NC(=O)[C@H](Cc2ccccc2)NC(=O)[C@H](Cc2ccccc2)NC(=O)[C@H](CC(N)=O)NC(=O)[C@H](CCCCN)NC(=O)[C@@H](NC(=O)CNC(=O)[C@H](C)N)CSSC[C@@H](C(=O)O)NC(=O)[C@H](CO)NC1=O (stereo partly specified),inactive,inactive,inactive,inactive,inactive,inactive,inactive,inactive,-3.53,inactive,–,inactive,inactive,inactive,inactive,inactive,inactive,inactive,–
CN=C1C=CC(=C(c2ccc(N(C)C)cc2)c2ccc(N(C)C)cc2)C=C1,9.52 µM (active),11.9 µM (active),1.33 µM (active),6.68 µM (active),–,6.68 µM (active),–,inactive,-26,inactive,–,3.35 µM (active),2.37 µM (active),–,–,–,–,–,–
O=C(O)c1ccc(NC(=O)[C@H](Cc2ccc(O)cc2)NC(=O)c2ccccc2)cc1,inactive,inactive,inactive,inactive,inactive,inactive,inactive,inactive,0.18,inactive,–,inactive,inactive,inactive,inactive,inactive,inactive,–,–
COc1ccc(CC2c3cc(OC)c(OC)cc3CC[N+]2(C)CCC(=O)OCCCCCOC(=O)CC[N+]2(C)CCc3cc(OC)c(OC)cc3C2Cc2ccc(OC)c(OC)c2)cc1OC (stereo unspecified),inactive,inactive,inactive,inactive,inactive,inactive,–,inactive,-3.66,inactive,–,inactive,inactive,inactive,–,–,–,–,–
Cc1cccc(Nc2ncccc2C(=O)O)c1C,inactive,inactive,inactive,inactive,29.8 µM (active),inactive,inactive,inactive,-0.253,inactive,–,inactive,–,inactive,–,inactive,–,–,–
CCC(=O)O[C@@H]1CC(=O)O[C@H](C)C/C=C/C=C/[C@H](O)[C@H](C)C[C@H](CC=O)[C@H](O[C@@H]2O[C@H](C)[C@@H](O[C@H]3C[C@@](C)(O)[C@@H](OC(=O)CC)[C@H](C)O3)[C@H](N(C)C)[C@H]2O)[C@H]1OC,inactive,inactive,inactive,inactive,inactive,inactive,–,inactive,-4.74,inactive,inactive,–,–,–,–,–,–,–,–
CC1CCC(NC(=O)N(CCCl)N=O)CC1 (stereo unspecified),inactive,inactive,inactive,inactive,–,inactive,inactive,inactive,–,inactive,–,inactive,inactive,inactive,inactive,inactive,26.6 µM (active),–,5.01 µM (active)
CC(C)(CO)[C@@H](O)C(=O)NCCCC(=O)O,inactive,inactive,inactive,inactive,inactive,inactive,inactive,inactive,-8.61,inactive,–,inactive,inactive,inactive,inactive,inactive,–,–,–
O=C(Cc1cccs1)N[C@@H]1C(=O)N2C(C(=O)[O-])=C(C[n+]3ccccc3)CS[C@H]12,inactive,inactive,inactive,inactive,–,inactive,inactive,inactive,-1.81,inactive,–,inactive,inactive,inactive,inactive,inactive,inactive,–,–
